# Hits are enriched below; roughly 28% of the tested compounds scored in any of these assays.
# Plk1 PBD FP: inhibitors of human Plk1 polo box domain binding; P53350; Plk1 PBD phosphopeptide binding, fluorescence polarization; inhibition, %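 (tested at about 20 µM)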; 97,000 compounds, 0.13% hits; AID 693; in the data active means inhibition above about 34%, passing the limit was not always enough
# CYP2C9 activ: increases human cytochrome P450 2C9 activity | activation factor at 5 µM | recombinant CYP2C9, luciferin-H conversion, luminescence; hits give high values; factor 1 = untreated enzyme, 0 = blocked | 96,000 compounds, 1.4% hits;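 active means activation factor of 2 or more for CYP2C9 at a 5 µM dose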;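 further: 0 = sulfaphenazole-blocked wells and 1 = vehicle-only wells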
# CYP2C19 act: cytochrome P450 2C19 (human) activation; P33261; recombinant CYP2C19, luciferin-H EGE luminescence; hits give high values; 0 = fully inhibited enzyme, 1 = untreated enzyme; activation factor at 5 µM; 96,000 tested, under 10 active; AID 1025;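 active means activation factor of at least 2 at 5 µM in the primary screen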;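 further: 0 = wells with 2.5 mM tranylcypromine and 1 = vehicle-only wells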
# CYP2C19 inhib: blocks human cytochrome P450 2C19. 96,000 compounds, 21% hits. inhibition, % at 5 µM. CYP2C19 Supersomes, luciferin-H EGE luminescence, 30 min. P33261;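 active means CYP2C19 inhibition above a set limit at 5 µM in the primary screen, cut at about 50% in these data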;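 further: plate controls were negative control wells for no effect and 2.5 mM tranylcypromine positive control for full effect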
# PLK1 kinase inh: PLK1 (human) kinase inhibition; recombinant PLK1 kinase, TR-FRET peptide phosphorylation; inhibition, % at 10 µM; 97,000 compounds, 0.53% hits;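 active means inhibition of 50% or more in the single-concentration screen; inactive means inhibition below 50%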;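 further: 0% = DMSO max control and 100% = H-89 dihydrochloride min control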
# CYP2C9 inhib: inhibitors of human CYP2C9 | 96,000 compounds, 20% hits | inhibition, % at 5 µM | AID 777 | CYP2C9 Supersomes, luciferin-H conversion, luminescence;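 active means blocking of liver enzyme CYP2C9 beyond about 50% at 5 µM, limit read from the data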
# Numbers without * were called inactive; nt = no result given.
SMILES,Plk1 PBD FP,CYP2C9 activ,CYP2C19 act,CYP2C19 inhib,PLK1 kinase inh,CYP2C9 inhib
CN(C(=O)C1CCCO1)c1nnc(-c2ccccn2)s1 (stereo not given),28,1.1,1.1,-6,-8,-8
Cc1ccc(C2CC(=O)Nc3cc4c(cc32)OCCO4)s1 (stereo not given),19,0.7,0.9,9,4,35
COc1cc(/C=C(/C#N)c2nc3ccccc3[nH]2)ccc1OC(=O)c1ccco1,-12,0.4,0.8,24,-15,61*
COc1ccc(N(CC(=O)N2CCc3ccccc3C2)S(=O)(=O)c2c(C)nn(C)c2C)cc1,0,0.4,0.1,91*,-6,64*
Cc1ccc(C(CC(=O)N2CCCC2)c2ccccc2)c(O)c1C (stereo not given),11,0,0,96*,-5,96*
COc1cc(/C=C(/C#N)c2ccccc2)ccc1Oc1ccc([N+](=O)[O-])cn1,-7,0.4,0.7,32,-11,59*
CCN(CC)C(=O)CN(Cc1ccccc1)S(=O)(=O)c1ccc(F)cc1,1,1.1,0.8,16,-2,-7
Cc1cc2c(ncn2C(C)C)c(N)c1C,32,1,0.5,48,-7,-3
COC(=O)C1=C(C)NC(=O)C1(NS(=O)(=O)c1ccc(NC(C)=O)cc1)C(F)(F)F (stereo not given),13,0.9,0.6,38,-6,8
COc1ccc(C(=O)C(OC(=O)c2ccc(C)c(NC(C)=O)c2)c2ccccc2)cc1 (stereo not given),-6,0.4,0.6,41,-11,62*
CSc1nc2ccc(N3C(=O)C4CCCCC4C3=O)cc2s1 (stereo not given),-6,0.8,0.9,10,-12,15
CON(C)c1nc(OCCNC(=O)COc2ccc(Cl)cc2C)nc(N(C)C)n1,-1,0.5,0.6,36,-8,51*
NC(=O)C1CCCN(S(=O)(=O)c2ccc(Br)cc2)C1 (stereo not given),-6,1.5,0.4,59*,-1,-46
O=C(Nc1ccccc1)N(Cc1ccc(Cl)cc1)CC(O)C(F)(F)F (stereo not given),-3,0.5,0.6,37,-7,53*
CCc1ccc(C(=O)NCC2COc3ccccc3O2)o1 (stereo not given),nt,0.4,0.1,92*,nt,58*
CCCN(Cc1ccccc1)S(=O)(=O)c1ccc(N2C(=O)CCC2=O)cc1,-18,0.6,0.8,24,-4,42
Cc1c(NC(=O)C(C)Sc2nc3ccccc3c(=O)n2CCO)c(=O)n(-c2ccccc2)n1C (stereo not given),9,0.4,0.9,15,2,58*
CCn1cc(C(=O)N2CCN(C(=O)c3ccco3)CC2)c2cc(OC)c(OC)cc2c1=O,-19,0.9,1,0,-9,5
Cc1ccc(NS(=O)(=O)c2ccc(NC(=O)C3CCCO3)cc2)cc1 (stereo not given),-17,0.1,0.1,91*,-11,85*
CCOC(=O)c1cccc(NC(=O)CSc2nnc(COc3ccccc3)n2CC)c1,-2,0.4,0.4,58*,-16,63*
CCOC(=O)C(=O)/C(C#N)=C/Nc1ccccc1,-2,1,0.9,11,2,-2
COc1ccc(OC)c(C(=O)CSc2nc3ccccc3n2CC(=O)NC(C)(C)C)c1,-8,0.1,0.7,26,-8,87*
CC1=C(C(=O)OC2CCCCC2)C(c2ccco2)n2ncnc2N1 (stereo not given),11,0.5,0.3,73*,26,52*
CCOC(=O)C1CCN(C(=O)COC(=O)c2ccc(Br)o2)CC1,-15,0.8,0.8,24,-23,23
CC(C)(C)n1ncc2c(=O)n(CC(=O)NCc3ccccc3Cl)cnc21,15,1.4,1.1,-10,3,-38
SMILES,Plk1 PBD FP,CYP2C9 activ,CYP2C19 act,CYP2C19 inhib,PLK1 kinase inh,CYP2C9 inhib
CCCCCCNC(=O)c1cc(-c2ccco2)nc2ccccc12,-1,nt,nt,nt,-10,nt
CCOc1ccc(CNCc2cccnc2)cc1,-3,nt,nt,nt,-10,nt
NS(=O)(=O)c1cccnc1Nc1cccc(Cl)c1Cl,-2,1,0.7,25,-4,4
COCCCn1c(C2CCCCC2)nc2oc3cc(OC)ccc3c(=O)c2c1=O,-9,0.3,0.5,52*,-13,70*
Cc1nn2c3c(cnc2c1-c1ccccc1)C(=O)CC(C)C3 (stereo not given),7,nt,nt,nt,-8,nt
CN=C(Nc1cc(C)nn1-c1ccccc1)c1ccccc1,19,0.7,0.2,81*,-9,30
CCOC(=O)c1cnc(SC2CC(=O)N(c3ccc(C)cc3)C2=O)nc1N (stereo not given),10,0.8,1,-3,-12,23

# Screening results (PubChem BioAssay)
